Screens deposited in PubChem BioAssay by National Center for Advancing Translational Sciences (NCATS).
Rows were chosen to be rich in hits. Some 9.3% of all compounds tested hit in one or more screens of this group.
SMN2 splice enh: SMN2 splice variant enhancement; actives 2.8% (n = 210,000); Potency, µM (series often up to 46.1 µM), actives largely listed as activators; HEK293 SMN2-luciferase splicing reporter, luminescence, 30-36 h; note: nearly all actives have a fitted effect of over 55% in size
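HEK293 cells carry an SMN2 […]–luciferase reporter in which exon 7 inclusion puts luciferase in frame. Cells were plated 10-12 h before compound addition, then incubated 30-36 h at 37C. ONE-Glo luminescence was read; sodium butyrate at 4.5 mM final served as control.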
NPC1 promoter act: NPC1 promoter activation; Huh7 NPC1 promoter luciferase reporter, 24 h; Potency, µM (titrated, usually from 9.22 µM), usual class: activators; actives 2.4% (n = 320,000); AID 485313; note: nearly all actives have a fitted effect of over 60% in size
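Stably transfected Huh7 (NPC1 promoter→luciferase), 1500 cells/well in Opti-MEM + 10% FBS, 2 h settle, then compound 24 h at 37 °C. Luminescence after 10 min with Amplite reagent.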
ELG1 genotoxic: induces genotoxicity in HEK293T cells with luciferase-tagged ELG1. AID 504466. actives 1.3% (n = 330,000). Potency, µM (top dose mostly 46 µM), actives largely listed as activators. HEK293T ELG1-luciferase reporter, luminescence, 16 h; note: nearly all actives have a fitted effect of over 60% in size
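Cells (2,000/well) expressing the ELG1-luciferase fusion are dosed by pin tool and kept 16 hr at 37 °C, 5% CO2. Signal comes from ONE-Glo luciferase reagent after 30 min at room temperature.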
ELG1 DNA repair: ELG1-dependent DNA repair inhibition; HEK293T ELG1-luciferase reporter, luminescence, 16 h; DNA damage induced by 5-fluorouridine; Potency, µM (highest dose often 46.1 µM), most hits filed as inhibitors; actives 2.3% (n = 330,000); note: nearly all actives have a fitted effect of over 55% in size
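Overnight (16 hr) co-exposure of 2,000 cells/well to 5-fluorouridine and compound at 37 °C preceded detection. Luciferase was quantified via ONE-Glo luminescence; loss of signal denotes inhibition.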
FLuc modulator: counter-screen for miR-21 project: firefly luciferase inhibitors or activators. purified FLuc, Km substrates, luminescence inhibition. actives 6.9% (n = 360,000). P08659. Potency, µM (top dose mostly 57.5 µM), most hits filed as inhibitors; note: nearly all actives have a fitted effect of over 55% in size
Target sequence (P08659 whole entry, looked up): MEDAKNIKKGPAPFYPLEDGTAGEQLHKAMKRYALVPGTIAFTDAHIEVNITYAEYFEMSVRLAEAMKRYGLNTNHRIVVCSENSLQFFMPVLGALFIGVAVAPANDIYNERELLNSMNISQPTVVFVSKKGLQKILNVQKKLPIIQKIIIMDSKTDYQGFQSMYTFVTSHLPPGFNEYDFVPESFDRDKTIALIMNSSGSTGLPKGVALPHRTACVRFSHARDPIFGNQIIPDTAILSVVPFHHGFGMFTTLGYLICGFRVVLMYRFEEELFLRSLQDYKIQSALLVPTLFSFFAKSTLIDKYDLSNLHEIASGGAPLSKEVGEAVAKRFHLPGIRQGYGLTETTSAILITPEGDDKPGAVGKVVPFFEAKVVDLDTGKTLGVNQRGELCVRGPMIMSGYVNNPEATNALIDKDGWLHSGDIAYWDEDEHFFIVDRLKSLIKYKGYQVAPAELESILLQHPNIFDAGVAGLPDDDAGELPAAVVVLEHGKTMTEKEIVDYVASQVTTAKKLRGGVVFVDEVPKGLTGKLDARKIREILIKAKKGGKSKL
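Purified P. pyralis luciferase, 10 nM final, with Km-level 10 uM D-luciferin and 10 uM ATP in 50 mM Tris acetate pH 7.5, 10 mM Mg acetate, 0.01% Tween-20, 0.05% BSA; 6-point qHTS titration about 60 µM downward; luminescence read.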
Rab9 prom act: activators of Rab9 promoter | Huh7 Rab9 promoter-luciferase reporter, luminescence, 24 h | Potency, µM (highest dose often 9.22 µM), hits mostly activators | actives 2.8% (n = 320,000) | AID 485297; note: nearly all actives have a fitted effect of over 60% in size
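Promoter activation is measured as luciferase luminescence in Huh7 cells stably transfected with a Rab9 promoter–luciferase construct, following 24 h compound exposure at 37 °C and 10 min reagent incubation at ambient temperature.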
Numbers stand for hits; - = inactive; ? = inconclusive; . = no result shown; [ ] = dose if it differs, or a comment. Calls come from the whole dose curve; as a rule, active = well fitted curve in the direction sought with a large enough effect; inconclusive = small, poorly fitted or top-dose-only effect, or another doubt; inactive = no such curve, though single readings can be large; an effect the other way counts as inactive or inconclusive.

SMILES | SMN2 splice enh | NPC1 promoter act | ELG1 genotoxic | ELG1 DNA repair | FLuc modulator | Rab9 prom act
CNc1ccc(/C=C2\COc3ccccc3C2=O)cc1[N+](=O)[O-] | - | - | - | - | 1.9µM | ?
C=CCN(c1ccccc1)S(=O)(=O)c1cc(C(=O)NC2=NCCS2)ccc1Cl | - | - | - | 21µM | - | -
CCOc1ccc(-n2nc3ccc(NC(=O)Cc4ccccc4)cc3n2)cc1 | - | . | . | . | - | .
CNC(=O)/C(C#N)=C/c1c(N(Cc2ccccc2)Cc2ccccc2)nc2c(C)cccn2c1=O | - | - | - | 23µM | - | -
Cc1ccc(NC(=O)N2CCCC2C(=O)Nc2c(C)cc(C)cc2C)cc1 (centres undefined) | . | - | - | - | ? | -
CCOCC(=O)Nc1ccc(OCc2ccccc2)cc1 | ? | - | ? | ? | 17µM | ?
CCCCN=C(C)c1c(O)c2ccccc2oc1=O | ? | ? | ? | ? | 19µM | 4µM
c1cn2cc(CSC3CCCCC3)nc2s1 | 14µM | 3.2µM | 2.3µM | ? | 12µM | 4µM
COc1cc(NC(=O)CCc2c(C)nn(-c3ccc(N4CCCCC4)nn3)c2C)cc(OC)c1OC | . | . | . | . | 19µM | .
Cc1cccc2sc(NC(=O)c3ccc(Cl)s3)nc12 | - | - | - | ? | ? | -
Cc1ccc(S(=O)(=O)CC(=O)Nc2ncc([N+](=O)[O-])s2)cc1 | . | - | - | - | - | -
COc1ccc(C(=O)COC(=O)c2cncc(Br)c2)cc1 | . | - | - | ? | ? | -
Cc1cc(C)n(-c2nc(NCCO)c3c4c(sc3n2)CCCC4)n1 | - | - | - | ? | ? | -
COc1ccc(CNC(=O)c2ccncc2)cc1 | . | - | - | - | - | -
CCN(CC(=O)Nc1ccccc1OC)C(=O)c1ccc(N(C)S(=O)(=O)c2ccc(C)cc2)cc1 | . | - | - | 16.4µM | - | -
Cc1ccc(S(=O)(=O)N2CCN(C3CC(=O)N(c4ccc(F)cc4)C3=O)CC2)cc1C (centres undefined) | . | . | - | - | . | .
O=C(COC(=O)c1cccc(O)c1)c1ccccc1 | . | - | ? | ? | ? | -
C=CCN=Cc1c(C)[nH]n(-c2ccccc2)c1=O | ? | - | - | ? | ? | 3.55µM
O=C(CSc1ccc(-c2ccc(Br)cc2)nn1)N1CCOCC1 | - | - | - | - | 15µM | -
CCN(C(=O)c1ccc(C(C)(C)C)cc1)c1nnc(Cn2nnc3ccccc32)s1 | - | - | - | 4.11µM | - | -
CCC(C)NC(=O)c1ccccc1NC(=O)C1COc2ccccc2O1 (centres undefined) | . | - | - | ? | - | -
Cc1cc2ncc(C(=O)N=CN(C)C)cn2n1 | - | - | - | - | - | -
C=CCOc1c(CNc2cccc(C(=O)O)c2)cccc1OC | ? | ? | ? | ? | 15.1µM | ?
COc1ccc(NC(=O)c2cc([N+](=O)[O-])ccc2O)cc1 | . | 0.002µM | ? | ? | 0.13µM | 0.0003µM
Cc1csc(NC(=O)c2ccc(C)c([N+](=O)[O-])c2)n1 | 3.5µM | 2µM | ? | ? | 1.1µM | 1.1µM
SMILES | SMN2 splice enh | NPC1 promoter act | ELG1 genotoxic | ELG1 DNA repair | FLuc modulator | Rab9 prom act
c1ccc(CSc2ccc(-c3cccnc3)nn2)cc1 | ? | ? | - | ? | 21.3µM | ?
Cc1ncc(CO)c(/C=N/NC(=O)c2cc(O)c(O)c(O)c2)c1O | - | - | - | - | - | -
Cc1cc(C)cc(OCCn2c(C3CC(=O)N(c4ccccc4Cl)C3)nc3ccccc32)c1 (centres undefined) | - | - | . | . | - | -
Cc1cn(C2OC(COC(=O)c3ccccc3)C(O)C2O)c(=O)[nH]c1=O (centres undefined) | - | - | - | - | - | -
CCn1nc(NC(=O)c2ccccc2)c2cc3cccc(C)c3nc21 | . | - | - | 7.3µM | - | -
CCc1ccc(CNC(=O)C2CCN(c3nn4cc(-c5ccc(OC)cc5)nc4s3)CC2)cc1 | . | . | . | . | - | .
CCc1noc(C)c1C(=O)Nc1nc(-c2ccc(OC)c(OC)c2)cs1 | . | - | - | ? | - | -
COc1ccccc1NC(=O)CSc1nnnn1-c1ccccc1F | . | - | - | - | - | -
Cc1ccc(CS(=O)(=O)c2ncn[nH]2)cc1 | - | - | - | - | - | -
COc1ccc(NC(=O)N2CCC(CN3CCCC3)CC2)c(OC)c1 | . | . | . | . | - | .
Cc1ccc(-c2nnc(SCC(=O)NC3CC3)o2)cc1 | . | ? | - | ? | ? | ?
COc1cccc(Nc2nc3ccc(C)cc3nc2-n2nc(C)cc2C)c1 | - | . | . | . | - | .
CN(C)c1ccc(CNC(=O)CCc2ccc(S(=O)(=O)N3CCCCCC3)cc2)cc1 | . | - | - | - | - | -
Cc1ccc(C(=O)NCCc2c[nH]c3ccccc23)s1 | . | 3.55µM | ? | ? | 12µM | 3.16µM
O=C(N/N=C/c1ccc2ncccc2c1)c1ccco1 | 0.56µM | ? | 2.6µM | ? | 1.3µM | 0.32µM
COc1cc(Cl)ccc1OCc1cc(C(=O)NC(C)Cc2cccnc2)no1 (centres undefined) | . | ? | - | ? | 8.5µM | ?
COC(=O)c1cc(NC(=O)CN(c2ccccc2OC)S(=O)(=O)c2ccccc2)ccc1Cl | . | - | - | 23µM | - | -
Cc1ccc(S(=O)(=O)Oc2ccccc2N2C(=O)C3C4CCC(C4)C3C2=O)cc1 (centres undefined) | . | - | - | - | - | -
Cc1ccc(Nc2nc3nonc3[nH]c2=O)cc1 | - | - | ? | ? | 15µM | ?
c1ccc(-n2cnnc2SCc2cn3ccsc3n2)cc1 | - | - | - | - | - | -
C/C(=N\NC(=O)c1cccc(Br)c1)c1ccc(Br)cc1 | - | - | - | - | - | -
OC(CN1CCN(Cc2ccc3c(c2)OCO3)CC1)c1c[nH]c2ccccc12 (centres undefined) | - | - | - | 13µM | - | -
O=C(c1cc(-c2cccc(Cl)c2)nc2ccccc12)N1CCN(c2ccccn2)CC1 | . | - | - | 23µM | 19µM | -
O=C(CN1CCN(Cc2ccccc2Cl)CC1)N=Nc1c(O)[nH]c2ccccc12 | - | - | - | 21µM | - | -
COc1ccc(/C=C/C(=O)N(C(C)C)C(C)C)cc1Br | - | - | ? | - | - | -
SMILES | SMN2 splice enh | NPC1 promoter act | ELG1 genotoxic | ELG1 DNA repair | FLuc modulator | Rab9 prom act
Cc1cc(C(=O)NCCC(c2ccccc2)c2ccccc2)c(C)o1 | - | - | - | - | ? | -
O=C(Nc1ccc(CN2CCCCC2)cc1)Nc1ccccc1Cl | ? | - | - | ? | 17µM | -
COc1cc(/C=N/c2oc(C)c(C)c2C#N)cc(Br)c1O | . | - | - | - | 15µM | -
COc1ccc(-c2nnc(SCC(=O)Nc3ccccc3)n2C)cc1 | - | - | - | - | - | -
COc1ccc(NC(=O)CC2C(=O)N(c3cccc(C)c3)C(=O)N2Cc2cccnc2)cc1 (centres undefined) | . | . | . | . | - | .
Cc1c(NC(=O)Nc2cccc(C(F)(F)F)c2)sc2nc3n(c(=O)c12)CCC(C)CC3 (centres undefined) | - | . | . | . | - | .
CC(=O)c1cc2c(=O)c3cc(C)ccc3oc2nc1C | 12.6µM | ? | 10.3µM | ? | 8.49µM | 3.55µM
O=C(O)c1cc(-c2ccc(-c3ccc(F)cc3)o2)nc2ccccc12 | . | 2.5µM | ? | ? | 0.13µM | 0.89µM
